Data on 52 compounds can be found in PubChem BioAssay AID588342 (National Center for Advancing Translational Sciences (NCATS), 2011).

The whole screen tested about 360,000 compounds, of which about 25,000 (6.9%) were called active. About 9% were inconclusive and are not listed. Only a selection was taken, and actives are over-represented in it overall. A number with no mark means an inactive call. Calls follow the shape of the dose curve; as a rule, active = well fitted inhibition curve with a large enough effect; inconclusive = small, poorly fitted or top-dose-only effect; inactive = flat fitted curve, though single readings scatter.
Potency is read from the fitted curve at half-maximal effect.

Chain of Luciferin 4-monooxygenase (Photinus pyralis) (P08659 whole entry, looked up): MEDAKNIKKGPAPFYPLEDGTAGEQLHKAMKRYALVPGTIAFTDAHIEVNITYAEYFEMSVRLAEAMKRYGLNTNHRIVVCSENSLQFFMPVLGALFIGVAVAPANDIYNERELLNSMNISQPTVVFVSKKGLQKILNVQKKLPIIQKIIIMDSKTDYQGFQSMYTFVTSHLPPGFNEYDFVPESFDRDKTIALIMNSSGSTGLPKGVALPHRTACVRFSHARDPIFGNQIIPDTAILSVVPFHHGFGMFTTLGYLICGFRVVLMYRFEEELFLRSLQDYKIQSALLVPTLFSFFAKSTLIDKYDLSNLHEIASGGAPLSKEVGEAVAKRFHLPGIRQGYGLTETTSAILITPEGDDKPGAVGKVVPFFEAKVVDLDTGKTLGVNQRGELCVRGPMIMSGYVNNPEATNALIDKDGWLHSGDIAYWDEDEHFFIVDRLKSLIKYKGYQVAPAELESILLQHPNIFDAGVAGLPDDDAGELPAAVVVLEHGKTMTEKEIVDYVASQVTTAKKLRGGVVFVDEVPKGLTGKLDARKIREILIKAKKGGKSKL

This assay addresses Luciferin 4-monooxygenase (Photinus pyralis) (UniProt P08659). Briefly: qHTS profiling assay for firefly luciferase inhibitor/activator using purifed enzyme and Km concentrations of substrates (counterscreen for miR-21 project). Also: nearly all actives have a fitted effect of over 55% in size.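 As to activity change, negative = inhibition: plate controls were vehicle for no effect and reference inhibitor for full effect.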 As to conditions: purified FLuc, luminescence inhibition; series mostly up to 57.5 µM; activity change, negative = inhibition: at the top concentration. The gist of the method:
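Biochemical qHTS of compounds, final roughly 60 µM downward over six points, against 10 nM purified firefly luciferase using Km concentrations of substrates (10 uM D-luciferin, 10 uM ATP) in Tris acetate pH 7.5 buffer; luminescence output.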
On to `CCOc1ccc(CCNC(=O)c2ccc3c(c2)sc2nc(-c4ccc(F)cc4)cn23)cc1OCC`, for which the “activity change, negative = inhibition” value was -8.52%.
Turning to `COc1cccc(-c2nn(-c3ccccc3)cc2/C=C(\C#N)C(=O)NCCCn2ccnc2)c1`, the “activity change, negative = inhibition” value is -21.4%.
Take `Cc1nc(NC2=NC(C(=O)Nc3ccc(Cl)cc3)CC(=O)N2)nc2ccccc12` (configuration not stated): the “activity change, negative = inhibition” value was 0.404%.
For the compound `CCOc1ccc(S(=O)(=O)Nc2nccs2)cc1`, the “activity change, negative = inhibition” value is -0.677%.
In the case of `O=C(Nc1ccccc1C(F)(F)F)c1cc(-c2ccc(O)cc2)on1`, the Potency was 26.9 µM (active).
As to `Cc1cccc(Nc2nc(C)nc(N)c2S(=O)(=O)c2ccccc2)c1`, the “activity change, negative = inhibition” value was -1.97%.
For the compound `COc1ccc2c(CNCCc3ccccc3C)c(C(=O)O)n(Cc3ccccc3C)c2c1`, the “activity change, negative = inhibition” value was -6.19%.
As for `O=C(Nc1ccon1)c1sc2ccccc2c1Cl`, the Potency is 7.57 µM (active).
Regarding `CCOC(=O)c1oc2ccc(S(=O)(=O)n3nc(-c4ccccc4OC)cc3N)cc2c1C`, the “activity change, negative = inhibition” value was -2.26%.
Turning to `COC(=O)c1ccc(CNC(=O)c2ccc3oc(C(C)C)nc3c2)cc1`, the Potency is 13.5 µM (active).
As for `O=C(/C=C/c1ccc2c(c1)OCO2)NCc1cn2cc(Cl)ccc2n1`, the “activity change, negative = inhibition” value was -17.4%.
In the case of `Cc1ccc(NC(=O)CN2C(=O)CC(C)Sc3ccccc32)c(C)c1` (configuration not stated), the “activity change, negative = inhibition” value was -9.71%.
As for `Cc1ccc(NC(=O)C(=O)NCc2ccc(/C=N/NC(=O)c3c(C)nc4cc(C)ccn34)o2)cc1`, the Potency is 2.13 µM (active).
With `O=C(CCn1c(=O)oc2ccccc21)Nc1ccon1`, the “activity change, negative = inhibition” value is -14.9%.
Turning to `Cc1ccccc1Nc1nc(N)nc(CSc2ccccc2)n1`, the Potency is 2.13 µM (active).
For the compound `COc1ccc(/C=C2\SC(=N)N(c3ccc(F)cc3)C2=O)cc1`, the “activity change, negative = inhibition” value is -0.0275%.
On to `FC(F)(F)c1cccc(N/N=C/c2ccccc2)c1`, for which the Potency is 12 µM (active).
In the case of `Cc1ccc(NC(=O)c2cc(S(=O)(=O)NCCC3=CCCCC3)ccc2F)cc1C`, the “activity change, negative = inhibition” value was -8.28%.
`CCC(Oc1ccccc1C)C(=O)Nc1ccc(S(=O)(=O)Nc2cc(C)on2)cc1` (configuration not stated): the “activity change, negative = inhibition” value is 1.08%.
Take `COc1cccc(CNC(=O)c2ccc3c(c2)sc2nc(-c4cccc(OC)c4)cn23)c1`: the “activity change, negative = inhibition” value is 1.31%.
The same measure, in the same setting: the figure for `CCOCCCNC(=O)c1c(NC(=O)c2nc(SC)ncc2Cl)sc2c1CCCC2` is -1.87%.
`C=C(C)C(=O)Nc1cccc(C(C)=O)c1`: the “activity change, negative = inhibition” value was 3.01%.
`CCC(=O)N1CCc2cc(S(=O)(=O)NC(Cc3ccccc3)C(=O)NCc3ccccc3)ccc21` (configuration not stated): the “activity change, negative = inhibition” value is 5.1%.
On to `CCOc1ccc(NC(=O)C2CCCN(C(=O)Nc3ccccc3)C2)cc1` (configuration not stated), for which the “activity change, negative = inhibition” value was -2.4%.
Regarding `Cc1ccc(-c2nnc(SCc3ccccc3C)o2)cc1`, the Potency was 10.7 µM (active).
For the compound `O=C(Cn1cc(/C=N/NC(=O)c2cccc(C(F)(F)F)c2)c2ccccc21)Nc1ccc(F)cc1`, the “activity change, negative = inhibition” value was 0.0534%.
On the same count and under the same terms, the figure for `COCCCNC(=O)COc1cc(C)c(Cl)c(C)c1` is 0.797%.
As for `COc1ccc(C2C(C(C)=O)=C(O)C(=O)N2c2nccs2)cc1` (configuration not stated), the “activity change, negative = inhibition” value is 1.02%.
For the compound `Cc1ccc(CN2CCCn3nc(C(=O)NCc4ccccc4Cl)cc3C2=O)cc1`, the “activity change, negative = inhibition” value is -10.7%.
For `O=C(CSc1ccc(-c2ccc(Br)cc2)nn1)NCC1CCCO1` (configuration not stated), the Potency is 15.1 µM (active).
Take `O=C(Cc1cccs1)N(CC1CCCO1)C1(C(=O)NC2CCCCC2)CCCCC1` (configuration not stated): the “activity change, negative = inhibition” value was -2.36%.
Take `COc1ccc(-c2cn3c(n2)sc2cc(C(=O)Nc4ccc(F)cc4)ccc23)cc1`: the “activity change, negative = inhibition” value is -11.2%.
In the case of `COc1cc(-c2nnc(NC(=O)C3=COCCO3)o2)cc(OC)c1OC`, the “activity change, negative = inhibition” value was 4.13%.
Turning to `O=C(OCC(=O)N1CCCC1)c1ccc(Cl)nc1`, the “activity change, negative = inhibition” value was 2.43%.
As to `c1ccc(-c2nnc(SCc3nc4ccccc4[nH]3)o2)cc1`, the “activity change, negative = inhibition” value was 1.85%.
Take `CCN(CC)C(=O)c1sc2nc(-c3ccccc3)ccc2c1N`: the Potency is 5.36 µM (active).
Turning to `c1cc(-n2cnnn2)ccc1NC1=NCCC1`, the “activity change, negative = inhibition” value was -0.318%.
On to `CC(=O)c1cccc(S(=O)(=O)N2CCC(n3nnc4cc(F)ccc43)CC2)c1`, for which the “activity change, negative = inhibition” value was 1.11%.
For `CC[C@]1(c2ccccc2OC)C(=O)N(C(=O)OC)N1C(=O)OC`, the “activity change, negative = inhibition” value is -0.0873%.
For the compound `O=C(CSc1nc2ccccc2[nH]1)Nc1nc(-c2ccccc2)c(-c2ccccc2)o1`, the “activity change, negative = inhibition” value is -1.43%.
Turning to `CC(C)OCCCn1c(SCC(=O)c2ccccc2)nc2c(sc3ccccc32)c1=O`, the “activity change, negative = inhibition” value was -0.642%.
Turning to `CCOc1ccc(CCNC(=O)COC(=O)c2ccc(F)c(S(=O)(=O)N3CCOCC3)c2)cc1OCC`, the “activity change, negative = inhibition” value was 0.0182%.
Regarding `O=C(NCCOc1cccnc1)c1ccc(OC2CCN(Cc3ccccn3)CC2)cc1`, the “activity change, negative = inhibition” value is -1.59%.
As to `CCN1C(=S)N[C@@H](c2cccc(C(F)(F)F)c2)C(C(=O)OC)=C1C`, the “activity change, negative = inhibition” value is 0.99%.
As to `COc1ccc(-c2cc(=O)oc3cc(OCC(=O)N(C)C4CCS(=O)(=O)C4)ccc23)cc1` (configuration not stated), the “activity change, negative = inhibition” value is -5.21%.
Regarding `O=C(Nc1cccc2ncccc12)c1ccc(-c2ccc(Cl)cc2Cl)o1`, the Potency was 12 µM (active).
For the compound `Cc1ccc(Cc2nc(-c3cccc(C)c3)no2)cc1`, the Potency is 10.7 µM (active).
On to `Cc1cccc(C(C)C)c1NC(=O)C(NS(=O)(=O)c1cccc2nsnc12)c1ccccc1` (configuration not stated), for which the “activity change, negative = inhibition” value was -2.84%.
`CCOC(=O)c1cc2c(=O)n3ccccc3nc2n(CCCOC)c1=NC(=O)C(C)Oc1ccccc1` (configuration not stated): the “activity change, negative = inhibition” value is 1.01%.
On the same count and under the same terms, the result for `COc1ccc(N2C(=O)CC(Nc3ccc(F)cc3)C2=O)c([N+](=O)[O-])c1` (configuration not stated) reads 0.0586%.
In the case of `O=C(Cc1ccccc1)N/N=C/c1ccc(Cl)cc1Cl`, the “activity change, negative = inhibition” value was -11.1%.
For `COCCCNc1nc2c(-c3cccc(C)c3)nnn2c2ccc(Cl)cc12`, the “activity change, negative = inhibition” value is -15.6%.
